# Data published in PubChem BioAssay (NCATS).
# Records with an inconclusive call do not appear. A call without a number means that no potency is given here. For some assays here: Results with a measured potency or affinity are listed apart. The source made the active and inactive calls.
# Experiments:
# [1] = Ebola virus entry assay, green channel fluorescence
# [2] = Ebola virus entry assay, reporter ratio channel; Channel type: primary
# [3] = Ebola virus entry assay, blue channel (ratio component)
# [4] = qHTS assay for measurement of the activity of small molecule inhibitors on Zika virus induced Caspase-3 activity in human iPSC derived neural progenitor cells (hNPCs) (AID 1224857; active means well fitted inhibition curve with a large enough effect; further: nearly all actives have a fitted effect of over 65% in size); settings: hNPCs ZIKV-induced caspase-3/7, Caspase-Glo luminescence, 6 h; series mostly up to 45.7 µM
# In short: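 Human iPSC-derived neural progenitor cells pretreated 1 hr with compounds, then infected with Zika virus (2 FFU/cell) for 6 hours at 37 C. Caspase-3/7 measured by Caspase-Glo luminescence; % inhibition calculated from induction scaled to uninfected (0%) and infected (100%) wells.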
# [5] = qHTS assay for measurement of the activity of small molecule inhibitors on Zika virus induced Caspase-3 activity in human astrocytoma cells (AID 1224859; active means well fitted inhibition curve with a large enough effect); settings: SNB-19 ZIKV-induced caspase-3/7, luminescence, 6 h; series mostly up to 45.7 µM
# In short: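 SNB-19 astrocytoma cells, 250/well, pretreated 1 h with compounds, then Zika virus at 2 FFU/cell for 6 h at 37 C; Caspase-Glo 3/7 luminescence after 30 min; percent inhibition normalised to uninfected and infected controls.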
# [6] = Immunotoxin (HA22) sensitization/mitigation study. Vehicle arm (PBS) (AID 1159510); settings: cancer cells viability with PBS vehicle (HA22 study); series mostly up to 46.1 µM; further: potency means the concentration at half of the fitted maximal effect
# [7] = Ebola virus entry assay, blue channel fluorescence
# [8] = Ebola virus entry reporter assay, green channel fluorescence
# [9] = Ebola virus entry cell assay, ratio channel
structure (smiles),measurement,setting,value
Cc1cccc(C)c1NC(=O)c1ccc(N)cc1,outcome,[1],inactive
same,outcome,[2],inactive
same,outcome,[3],inactive
OCc1ccccn1,outcome,[1],inactive
same,outcome,[2],inactive
same,outcome,[3],inactive
Cc1cccc(C)c1NC(=O)c1ccccc1C(=O)O,outcome,[1],inactive
same,outcome,[2],inactive
same,outcome,[3],inactive
CCC(=O)O[C@@H]1C=C2CCC3C(CCC4(C)C3CC[C@@H]4OC(=O)CC)C2CC1 (stereo not given in full),outcome,[1],inactive
same,outcome,[2],inactive
same,outcome,[3],inactive
same,Potency,[4],inactive
same,Potency,[5],inactive
O=C(O)c1cc(Oc2ccc(C(F)(F)F)cc2Cl)ccc1[N+](=O)[O-],outcome,[1],inactive
same,outcome,[2],inactive
same,outcome,[3],inactive
same,Potency,[4],inactive
same,Potency,[5],inactive
NCCCC(N)(C(=O)O)C(F)F (stereo not given),outcome,[1],inactive
same,outcome,[2],inactive
same,outcome,[3],inactive
CC(O)=C(C#N)C(=O)Nc1ccc(C(F)(F)F)cc1,Potency,[6],16.6 µM (active)
COc1ccc(CCN(C)CCCOc2ccc(S(=O)(=O)c3[nH]c4ccccc4c3C(C)C)cc2)cc1OC,Potency,[6],26.4 µM (active)
CN[C@@H](C)C(=O)N[C@H]1CCCC[C@H]2CC[C@@H](C(=O)N[C@@H](c3ccccc3)c3cn(CCCCc4ccc(CCCCn5cc([C@@H](NC(=O)[C@@H]6CC[C@@H]7CCCC[C@H](NC(=O)[C@H](C)NC)C(=O)N76)c6ccccc6)nn5)cc4)nn3)N2C1=O,Potency,[6],inactive
CC(C)(C)c1cc(NC(=O)Nc2ccc(-c3cn4c(n3)sc3cc(OCCN5CCOCC5)ccc34)cc2)no1,Potency,[6],0.59 µM (active)
O=C1C(I)=CC(=C(c2cc(I)c(O)c(I)c2)c2ccccc2C(=O)O)C=C1I,outcome,[1],inactive
same,outcome,[2],inactive
same,outcome,[3],inactive
same,Potency,[4],inactive
same,Potency,[5],inactive
O=C(c1ccc(Nc2nccc(-c3cc4ccccc4s3)n2)cc1)N1CCC(N2CCCC2)CC1,Potency,[6],16.6 µM (active)
COCCOCCO,outcome,[1],inactive
same,outcome,[2],inactive
same,outcome,[3],inactive
same,Potency,[4],inactive
same,Potency,[5],inactive
CCn1c(-c2nonc2N)nc2c(C#CC(C)(C)O)ncc(OC[C@H]3CCCNC3)c21,Potency,[6],10.5 µM (active)
CCOCCOC(C)=O,outcome,[1],inactive
same,outcome,[2],inactive
same,outcome,[3],inactive
same,Potency,[4],inactive
same,Potency,[5],inactive
O=C(O)C(Cl)Cl,outcome,[1],inactive
same,outcome,[2],inactive
same,outcome,[3],inactive
same,Potency,[4],inactive
same,Potency,[5],inactive
O=C(O)c1ccccc1O,outcome,[2],inactive
same,outcome,[3],inactive
CN1[C@@H]2CC[C@H]1CC(OC(=O)C(O)c1ccccc1)C2 (stereo not given in full),outcome,[3],inactive
CC(O)CN1CCN(CC(=O)[O-])CCN(CC(=O)[O-])CCN(CC(=O)[O-])CC1.[Gd+3] (stereo not given),outcome,[2],inactive
same,outcome,[3],inactive
same,Potency,[4],inactive
COc1ccc(C2=N[C@H](c3ccc(Cl)cc3)[C@H](c3ccc(Cl)cc3)N2C(=O)N2CCNC(=O)C2)c(OC(C)C)c1,Potency,[6],2.64 µM (active)
NC(=O)C1CCCc2c1[nH]c1ccc(Cl)cc21 (stereo not given),Potency,[6],inactive
C[C@@H]1CN(CC(=O)Nc2ccc3c(c2)Cc2cccc(-c4cc(=O)cc(N5CCOCC5)o4)c2S3)C[C@H](C)O1,Potency,[6],16.6 µM (active)
CC[C@@H]1C(=O)N(C)c2cnc(Nc3ccc(C(=O)NC4CCN(C)CC4)cc3OC)nc2N1C1CCCC1,Potency,[6],0.0066 µM (active)
CC1=C(C(=O)O)N2C(=O)[C@@H](N)[C@H]2SC1,outcome,[1],inactive
same,outcome,[2],inactive
same,outcome,[3],inactive
same,Potency,[4],inactive
same,Potency,[5],inactive
CCOC(CN1C(=O)[C@](CC(=O)Nc2ccc(C)cc2)(NC(=O)Nc2ccc(C)cc2)c2ccccc21)OCC,Potency,[6],23.5 µM (active)
CC[C@H](Nc1ncnc2nc[nH]c12)c1nc2cccc(F)c2c(=O)n1-c1ccccc1,Potency,[6],20.9 µM (active)
CCN(CCCO)CCCOc1ccc2c(Nc3cc(CC(=O)Nc4cccc(F)c4)[nH]n3)ncnc2c1,Potency,[6],18.7 µM (active)
CS(=O)(=O)c1cccc(CNc2nc(Nc3ccc4c(c3)CCC(=O)N4)ncc2C(F)(F)F)c1,Potency,[6],4.69 µM (active)
C[C@]12CC[C@H](O)CC1=CC[C@@H]1[C@H]2CC[C@]2(C)C(c3cccnc3)=CC[C@H]12,Potency,[6],1.87 µM (active)
Cc1cccc(Nc2nc(N[C@@H]3CCCC[C@H]3N)ncc2C(N)=O)c1,Potency,[6],18.7 µM (active)
CNC(=O)c1ccc(N2C(=S)N(c3ccc(C#N)c(C(F)(F)F)c3)C(=O)C2(C)C)cc1F,Potency,[6],inactive
S=C(SSC(=S)N1CCCCC1)N1CCCCC1,outcome,[1],inactive
same,outcome,[2],inactive
same,outcome,[3],inactive
same,Potency,[5],inactive
N#CC[C@H](C1CCCC1)n1cc(-c2ncnc3[nH]ccc23)cn1,Potency,[6],23.5 µM (active)
CCC1(CCC(C)C)C(=O)NC(=O)NC1=O,outcome,[1],inactive
same,outcome,[2],inactive
same,outcome,[3],inactive
same,Potency,[4],inactive
same,Potency,[5],inactive
CC(=O)Nc1ccc(O)cc1,outcome,[2],inactive
same,outcome,[3],inactive
Fc1cc(Br)ccc1CBr,outcome,[1],inactive
same,outcome,[2],inactive
same,outcome,[3],inactive
same,Potency,[4],inactive
same,Potency,[5],inactive
O=[N+]([O-])c1c2ccccc2cc2ccccc12,outcome,[1],inactive
same,outcome,[2],inactive
same,outcome,[3],inactive
same,Potency,[5],inactive
CC(C)(C)NCC(O)c1ccc(O)c(CO)c1 (stereo not given),outcome,[2],inactive
Cc1cc(C(=O)NNCc2ccccc2)no1,outcome,[7],inactive
same,outcome,[8],inactive
same,outcome,[9],inactive
CCOc1cc(NC(C)=O)ccc1C(=O)OC,outcome,[2],inactive
Clc1ccccc1CN1CCc2sccc2C1,outcome,[2],inactive
same,outcome,[3],inactive
COc1cc(C)c(Sc2cnc(NC(=O)c3ccc(CNC(C)C(C)(C)C)cc3)s2)cc1C(=O)N1CCN(C(C)=O)CC1 (stereo not given),Potency,[6],14.8 µM (active)
COc1cccc2c1C(=O)c1c(O)c3c(c(O)c1C2=O)C[C@](O)(C(=O)CO)C[C@@H]3O[C@H]1C[C@H](N)[C@@H](O)[C@H](C)O1,AC50,[9],7.08 µM (active)
COc1cccc(OC)c1-c1cc(C(=O)NC2(C(=O)O)C3CC4CC(C3)CC2C4)nn1-c1ccnc2cc(Cl)ccc12 (stereo not given),Potency,[6],29.6 µM (active)
CC(C)OC(=O)C1=CN(C(=O)c2ccc(F)c(F)c2)CC(C)(C)c2c1[nH]c1ccccc21,Potency,[6],2.96 µM (active)
CC(C)c1onc(-c2c(Cl)cccc2Cl)c1COc1ccc(/C=C/c2cccc(C(=O)O)c2)c(Cl)c1,Potency,[6],3.32 µM (active)
CNC1CCN(C(Cc2cccc(-c3ccncc3)c2)C(=O)c2sc3c(F)ccc(F)c3c2Cl)CC1 (stereo not given),Potency,[6],20.9 µM (active)
CC(C)(C)c1cc(C(C)(C)C)c(NC(=O)c2c[nH]c3ccccc3c2=O)cc1O,Potency,[6],16.6 µM (active)
Nc1nccc(Oc2ccc(NC(=O)c3c[nH]cc(-c4ccc(F)cc4)c3=O)cc2F)c1Cl,Potency,[6],23.5 µM (active)
Cc1cccc(-c2nn(C(=S)Nc3ccccc3)cc2-c2ccnc3ccccc23)n1,Potency,[6],18.7 µM (active)
COc1cc2nccc(Oc3ccc(NC(=O)C4(C(=O)Nc5ccc(F)cc5)CC4)cc3)c2cc1OC,Potency,[6],20.9 µM (active)
COc1cc2c(Oc3ccc4[nH]c(C)cc4c3F)ncnc2cc1OCCCN1CCCC1,Potency,[6],13.2 µM (active)
CCN(CC)CCCCNc1nc2cc(Cl)c(Cl)cc2nc1-c1ccc(-c2cccs2)s1,Potency,[6],18.7 µM (active)
